In all, about 18,000 sequences were measured (“log2 normalized intensity”: median about 0.36, highest 2% from about 7.3 on). What follows is part of a selection rich in the highest values, with near analogues and random picks from the rest.

For this test, the target named is T1, HNF4alpha8 (COS-7 nuclear extract) (Homo sapiens, UniProt P41235-5 1-452).
T1 sequence: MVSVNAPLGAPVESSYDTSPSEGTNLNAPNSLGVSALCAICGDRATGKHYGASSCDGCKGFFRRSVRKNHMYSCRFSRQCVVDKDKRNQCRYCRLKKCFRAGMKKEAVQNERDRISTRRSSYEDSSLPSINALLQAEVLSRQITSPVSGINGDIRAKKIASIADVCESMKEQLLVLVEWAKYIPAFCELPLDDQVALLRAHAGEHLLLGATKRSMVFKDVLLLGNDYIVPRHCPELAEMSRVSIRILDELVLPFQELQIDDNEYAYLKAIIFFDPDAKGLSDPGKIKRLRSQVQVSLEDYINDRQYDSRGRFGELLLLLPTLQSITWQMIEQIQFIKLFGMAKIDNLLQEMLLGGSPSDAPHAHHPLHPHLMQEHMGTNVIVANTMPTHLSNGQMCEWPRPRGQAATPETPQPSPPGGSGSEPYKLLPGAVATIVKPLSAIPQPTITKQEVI
Put plainly: protein-binding microarray; COS-7 nuclear extract on double-stranded Agilent 4x180k PBM; binding buffer, salt, pH and temperature not given in the material; high values mean tight binding. To be noted: chain copies: 2; label: 3' end of strand 1 on the slide; dsDNA, one strand shown. Summed up: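 Binding signal was defined as the normalized, background-corrected gProcessedSignal reported by Agilent software. It came from nuclear extracts of COS-7 cells transiently transfected with a human HNF4α isoform expression vector, applied to a custom Agilent SurePrint G3 4x180k array. That array held ~44,000 test sequences in quadruplicate as double-stranded ~60-nt oligonucleotides, and bound HNF4α was imaged at 2-µm resolution on an Agilent G2565CA scanner.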
Take “ACCTTTGTCCTCATTGAGCCCTCCCCTTGTGCCTAGGGAGATTAGAGTATCGGTCGA”: the binding signal is 4.38 log2 normalized intensity.

As for “GGCTGATGACCTTTGACTGAGATGGGAGCAGCCTAGGGAGATTAGAGTATCGGTCGA”, the binding signal was 4.58 log2 normalized intensity.

For the sequence “TGGGCTCCTGCCTTGGAGAAGTGAACTTTGGCCTAGGGAGATTAGAGTATCGGTCGA”, the binding signal is 5.62 log2 normalized intensity.

Consider “TGACCTTTGCATTCTTACCCAAGCCCCAAAGCCTAGGGAGATTAGAGTATCGGTCGA”, for which the binding signal was 4.12 log2 normalized intensity.

In the case of “TGTTTATCAGAGCAAAGTTCAATTTCCAACGCCTAGGGAGATTAGAGTATCGGTCGA”, the binding signal amounted to 4.31 log2 normalized intensity.

For the sequence “AATGACCTTTGTCCAGCTGTGCCGAGCCTGGCCTAGGGAGATTAGAGTATCGGTCGA”, the binding signal is 4.91 log2 normalized intensity.

With “ACTGACCTTTGAGAGTCAACACTGAAATAGGCCTAGGGAGATTAGAGTATCGGTCGA”, the binding signal was 2.06 log2 normalized intensity.

Turning to “ATCTCCAGATAAGACTTTGGACTTTGGACCGCCTAGGGAGATTAGAGTATCGGTCGA”, the binding signal stood at 11.8 log2 normalized intensity.

As to “CTGCAGTGTGACCTTTGCCTTCTTGACATCGCCTAGGGAGATTAGAGTATCGGTCGA”, the binding signal came to 6.8 log2 normalized intensity.

Turning to “AGGCAAAGGTGTCAGGACCTTTCTTTATGGGCCTAGGGAGATTAGAGTATCGGTCGA”, the binding signal was 0.451 log2 normalized intensity.

With “GACCTCTGGACCTCATCTTCCTCCCCAATAGCCTAGGGAGATTAGAGTATCGGTCGA”, the binding signal turned out to be 4.6 log2 normalized intensity.

As to “AAAGAGATTGGACTTTGGCCTGTGAATCCAGCCTAGGGAGATTAGAGTATCGGTCGA”, the binding signal came out at 9.05 log2 normalized intensity.

For the sequence “GGTGAAATAGCTGAACTATTTAAGGCCTTTGCCTAGGGAGATTAGAGTATCGGTCGA”, the binding signal was found to be 0.507 log2 normalized intensity.

As for “GGACTTTGGCCTTACTTGGCCTGTTTGCTGGCCTAGGGAGATTAGAGTATCGGTCGA”, the binding signal worked out at 5.89 log2 normalized intensity.

“TTTGGAATTCCCTGCAAGGACAAAGGTCATGCCTAGGGAGATTAGAGTATCGGTCGA”: the binding signal is 7.71 log2 normalized intensity.

In the case of “TATTGAGAAGAAACCTTTGCCCAACAGGATGCCTAGGGAGATTAGAGTATCGGTCGA”, the binding signal turned out to be 2.13 log2 normalized intensity.

In the case of “CAGTCACAGCAGTGGACTTTGACCTTGGCAGCCTAGGGAGATTAGAGTATCGGTCGA”, the binding signal was 9.69 log2 normalized intensity.

In the case of “ATCTCTAAGCTACTGAAAATGACCTTTGTTGCCTAGGGAGATTAGAGTATCGGTCGA”, the binding signal worked out at 6.73 log2 normalized intensity.

For the sequence “GAAGGAGAGTGACCTCTGCTTGAAGGCATTGCCTAGGGAGATTAGAGTATCGGTCGA”, the binding signal turned out to be 1.78 log2 normalized intensity.

Consider “CTAGGAAACTGACCTTTGCTCATGACTATTGCCTAGGGAGATTAGAGTATCGGTCGA”, for which the binding signal amounted to 6.61 log2 normalized intensity.

Regarding “AGAAGGAAAAGGCCTGACCTTTGCCCTCTGGCCTAGGGAGATTAGAGTATCGGTCGA”, the binding signal is 10.4 log2 normalized intensity.

With “CTAGTTAAGTCACTGGGCTGATGACCTTTGGCCTAGGGAGATTAGAGTATCGGTCGA”, the binding signal came to 6.81 log2 normalized intensity.

In the case of “CTAAGCAGGCACATTCCAGGACCTTTGCTCGCCTAGGGAGATTAGAGTATCGGTCGA”, the binding signal worked out at 4.83 log2 normalized intensity.

As for “TTAGGGGTTAGGGTTAGGGTTAGGGTTACGGCCTAGGGAGATTAGAGTATCGGTCGA”, the binding signal is 1.17 log2 normalized intensity.

“TGTTTGCCTCTCAGCTCATTCAAAGTCCAAGCCTAGGGAGATTAGAGTATCGGTCGA”: the binding signal is 4.2 log2 normalized intensity.

Take “CAGTTTGGACTTTGATCCTGATGACTGCAGGCCTAGGGAGATTAGAGTATCGGTCGA”: the binding signal amounted to 8.17 log2 normalized intensity.

For “CACAGTGTAGAAGGCAAGGGTCAAGATGTCGCCTAGGGAGATTAGAGTATCGGTCGA”, the binding signal was 2.31 log2 normalized intensity.

For the sequence “GACCTTGTTTTCAATGACTACCTGTTACCCGCCTAGGGAGATTAGAGTATCGGTCGA”, the binding signal was found to be 1.81 log2 normalized intensity.

Turning to “CTGCTTTTATGACCTTTGACTGCAGAAGATGCCTAGGGAGATTAGAGTATCGGTCGA”, the binding signal was 6.33 log2 normalized intensity.

In the case of “CTTGGCTGTGTCCCTTGACCAAAGGTCACTGCCTAGGGAGATTAGAGTATCGGTCGA”, the binding signal worked out at 7.67 log2 normalized intensity.

With “CTTTAGGACTTTGAACCTTGGGTCTGTAATGCCTAGGGAGATTAGAGTATCGGTCGA”, the binding signal came to 6.82 log2 normalized intensity.

For the sequence “GTCCATCACCTGGCTCTGAAAAACAAAATGGCCTAGGGAGATTAGAGTATCGGTCGA”, the binding signal amounted to -0.567 log2 normalized intensity.

For “CCCCACCCCCACTGCCTGACCCCAAGTAATGCCTAGGGAGATTAGAGTATCGGTCGA”, the binding signal was found to be 7.09 log2 normalized intensity.

As to “GGAACCAAGAGCAGATTTGTTTGCTCTTTAGCCTAGGGAGATTAGAGTATCGGTCGA”, the binding signal amounted to 0.915 log2 normalized intensity.

On to “GGTCTCCTTGCCCCACCCCCCACCCCAGAAGCCTAGGGAGATTAGAGTATCGGTCGA”, for which the binding signal came to 6.87 log2 normalized intensity.

“AAACTTATCTTGTGACCTTTGACTCATTATGCCTAGGGAGATTAGAGTATCGGTCGA”: the binding signal turned out to be 7.16 log2 normalized intensity.

With “TAGACATAGGTTATAAACTTGTTTGGGATTGCCTAGGGAGATTAGAGTATCGGTCGA”, the binding signal was 0.308 log2 normalized intensity.

For “GGACTTTGGTCTCATGGGCCTAAACATTCCGCCTAGGGAGATTAGAGTATCGGTCGA”, the binding signal is 5.24 log2 normalized intensity.

On to “AGCACCTGAAGAATTTGGACTTTGCACTAAGCCTAGGGAGATTAGAGTATCGGTCGA”, for which the binding signal was determined as 9.19 log2 normalized intensity.

As to “CTTTATCCTACAAGGGAGATAAACTTTATCGCCTAGGGAGATTAGAGTATCGGTCGA”, the binding signal is 0.672 log2 normalized intensity.

For the sequence “TATTAGGCAAAAGAGATAGCGAGAAGGCAGGCCTAGGGAGATTAGAGTATCGGTCGA”, the binding signal amounted to -0.999 log2 normalized intensity.

For the sequence “GCAAAGTTCAACCCTGAATGTGTGCTGGCCGCCTAGGGAGATTAGAGTATCGGTCGA”, the binding signal was 1.12 log2 normalized intensity.

The values are drawn from publication PMC10726135, “HNF4α isoforms regulate the circadian balance between carbohydrate and lipid metabolism in the liver”.
